Out of some 89,000 compounds screened, about 440 (0.49%) were called active. Many of the other results were omitted from the sample, so actives are more common in it than they were. A number with no mark means an inactive call.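 The calls were made as follows: active = inhibition above the mean inhibition across all screened compounds plus 3 SD (cut at about 11% in these data); inactive = the rest.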

The inhibition is the change of the read-out against control, counted positive when it falls.

The target in this test is RNA-editing ligase 1, mitochondrial (Trypanosoma brucei brucei) (UniProt P86926). Description: TbREL1 RNA ligase inhibitors, primary screen, biochemical, FRET fluorescence (AID 1117264).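 Also: 0% = plate median of test wells and 100% = NSC42067 control.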 Particulars: TbREL1 RNA ligation, at 9.66 µM, active compounds read high.
RNA-editing ligase 1, mitochondrial (Trypanosoma brucei brucei), sequence (P86926 whole entry, looked up): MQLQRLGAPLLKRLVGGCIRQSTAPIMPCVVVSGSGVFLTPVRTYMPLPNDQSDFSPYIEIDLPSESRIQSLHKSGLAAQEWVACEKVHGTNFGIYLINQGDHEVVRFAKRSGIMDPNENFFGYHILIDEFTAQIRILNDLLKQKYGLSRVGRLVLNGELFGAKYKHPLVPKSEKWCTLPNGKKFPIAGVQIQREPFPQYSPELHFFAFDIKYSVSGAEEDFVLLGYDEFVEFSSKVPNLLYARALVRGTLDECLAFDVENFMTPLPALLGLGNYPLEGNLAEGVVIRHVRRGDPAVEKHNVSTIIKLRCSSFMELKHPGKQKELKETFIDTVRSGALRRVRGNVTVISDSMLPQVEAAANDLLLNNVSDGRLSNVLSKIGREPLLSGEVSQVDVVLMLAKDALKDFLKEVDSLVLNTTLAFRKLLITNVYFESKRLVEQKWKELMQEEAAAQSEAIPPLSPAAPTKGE
As to `CN1CCN(c2cc(N3CCNCC3)ccc2[N+](=O)[O-])CC1`, the inhibition is 13.9% (active). In the case of `COc1ccc(-n2nnnc2C(c2cccc3ccccc23)N2CCC(n3c(=O)[nH]c4ccccc43)CC2)cc1` (stereo not given) it was -2.29%; in that of `O=c1[nH]c2ccccc2n1C1CCN(C(c2ccccc2)c2nnnn2Cc2ccccc2)CC1` (stereo not given), 23.1% (active).

Regarding `COC(=O)C1=C(c2ccc(F)cc2OCc2ccccc2)C[C@@H]2CC[C@H]1N2C(=O)NCc1ccc(C(C)(C)C)cc1`, the inhibition is -1.57%. In the case of `CN1CCN(C(=S)SCC(=O)Nc2ccc(Cl)cc2C(=O)c2ccccc2)CC1` it was 2.78%; in that of `COc1cccc(-c2nc3ccc(N4CCN(C)CC4)cc3[nH]2)c1`, 5.54%.

Consider `CCC(=NCCc1ccccc1)c1c(O)n(C2CCCCC2)c(=O)[nH]c1=O`, for which the inhibition is -0.24%.

With `CSc1ccc(C(=O)C2CCCN(Cc3ccn[nH]3)C2)cc1` (stereo not given), the inhibition was 0.96%. As to `CC1CCCCN1Cc1cccnc1` (stereo not given), the inhibition is 13.3% (active). As for `CCOP(=O)(OCC)C(NC(=O)NC)C(N)=O` (stereo not given), the figure is 2.84%. As for `CCOC(=O)CNC(=O)N1Cc2cc(N3CCCCC3)ccc2-n2nncc2C1`, the figure is 2.4%; as for `COc1cc(C(=O)N2Cc3ccc(Br)cc3-n3nncc3C2)cc(OC)c1OC`, 2.36%; as for `COC(=O)C1=C(c2ccccc2OCc2ccccc2)C[C@@H]2CC[C@H]1N2C(=O)NCc1ccc(OC)cc1`, -0.93%. In the case of `COc1ccc(-c2nn(CCC#N)cc2C(=O)O)cc1` it was -2.19%; in that of `Cc1cccc(NC(=O)N2CC3CC(C2)c2cccc(=O)n2C3)c1` (stereo not given), 3.86%.

The values above are taken from PubChem BioAssay AID1117264 (The Scripps Research Institute Molecular Screening Center, 2014).
